Measured values from the supplement of paper PMC6331611.
± gives the standard deviation of the averaged measurements. In all, about 1,600 compounds were measured (“normalized intracellular growth (luminescence, IQM-normalized) in RAW264.7 macrophages”: median about 1, lowest 2% from about 0.43 on). The list comes from a sample in which the lowest values are over-represented; it also holds similar structures and randomly drawn compounds.

Test system: Salmonella enterica serovar Typhimurium SL1344
Assay: normalized intracellular growth (luminescence, IQM-normalized) in RAW264.7 macrophages (fraction of plate interquartile mean); higher = more bacterial growth (less inhibition)
Conditions: 10 µM

Row | Structure (SMILES) | normalized intracellular growth (time point: T3 (3 h)) | normalized intracellular growth (time point: Tfinal (~6 h))
1 | CN1CC(=O)N2[C@H](c3ccc4c(c3)OCO4)c3[nH]c4ccccc4c3C[C@@H]2C1=O | 1.06 ± 0.072 | 0.783 ± 0.27
2 | C[C@H](N[C@@H](CCc1ccccc1)C(=O)O)C(=O)N1Cc2ccccc2C[C@H]1C(=O)O | 1.03 ± 0.079 | 1.08 ± 0.12
3 | Cl.N=C(N)NCCC[C@H](N)C(=O)O | 1.05 ± 0.065 | 1.02 ± 0.092
4 | NC(=O)c1ccccc1O | 1.04 ± 0.085 | 0.978 ± 0.036
5 | CCOC(=S)SSC(=S)OCC | 0.994 ± 0.036 | 0.924 ± 0.067
6 | CCCCC(CC)CCC(CC(C)C)OS(=O)(=O)O (centres undefined) | 1.03 ± 0.031 | 1.1 ± 0.03
7 | CC(C(=O)O)c1ccc(CC2CCCC2=O)cc1 (centres undefined) | 1.05 ± 0.055 | 1.06 ± 0.064
8 | CN(C)[C@@H]1C(O)=C(C(N)=O)C(=O)[C@@]2(O)C(O)=C3C(=O)c4c(O)ccc(Cl)c4[C@@H](O)[C@H]3C[C@@H]12 | 0.727 ± 0.11 | 0.176 ± 0.0084
9 | C[C@H]1COc2c(N3CCN(C)CC3)c(F)cc3c(=O)c(C(=O)O)cn1c23 | 1.245 ± 0.0094 | 0.00765 ± 0.001
10 | NC[C@@H]1CC[C@@H](N)[C@@H](O[C@H]2[C@H](O)[C@@H](O[C@H]3O[C@H](CO)[C@@H](O)[C@H](N)[C@H]3O)[C@H](N)C[C@@H]2N)O1 | 1.04 ± 0.023 | 0.976 ± 0.13
11 | C[C@H]1[C@H](OC(=O)CCC(=O)O)O[C@@H]2O[C@@]3(C)CC[C@H]4[C@H](C)CC[C@@H]1[C@@]24OO3 | 0.899 ± 0.045 | 0.869 ± 0.028
12 | CCCc1nc(C)c2c(O)nc(-c3cc(S(=O)(=O)N4CCN(CC)CC4)ccc3OCC)nn12 | 0.997 ± 0.027 | 0.899 ± 0.1
13 | CN(C)c1cnccn1 | 0.967 ± 0.046 | 0.904 ± 0.32
14 | C[C@H]1O[C@@H](O[C@H]2[C@@H](O)C[C@H](O[C@H]3[C@@H](O)C[C@H](O[C@H]4CC[C@@]5(C)[C@H](CC[C@@H]6[C@@H]5CC[C@]5(C)[C@@H](C7=CC(=O)OC7)CC[C@]65O)C4)O[C@@H]3C)O[C@@H]2C)C[C@H](O)[C@@H]1O | 1.03 ± 0.042 | 1.08 ± 0.087
15 | COc1ccc(C[C@H](N)C(=O)N[C@H]2[C@@H](O)[C@H](n3cnc4c(N(C)C)ncnc43)O[C@@H]2CO)cc1 | 0.993 ± 0.058 | 1.05 ± 0.16
16 | N=C(NCCCCCCNC(=N)NC(=N)Nc1ccc(Cl)cc1)NC(=N)Nc1ccc(Cl)cc1 | 0.912 ± 0.078 | 1.15 ± 0.014
17 | C[C@]12CCC(=O)C=C1CC[C@@H]1[C@@H]2[C@@H](O)C[C@@]2(C)[C@H]1CC[C@]2(O)C(=O)COP(=O)(O)O | 0.9812 ± 0.0046 | 0.999 ± 0.047
18 | CC(=O)N[C@@H]([C@@H](O)[C@H](O)[C@H](O)CO)[C@@H](O)CC(=O)C(=O)O | 1.02 ± 0.058 | 1.06 ± 0.24
19 | Nc1ncn([C@@H]2O[C@H](CO)[C@@H](O)[C@H]2O)c(=O)n1 | 0.951 ± 0.029 | 0.154 ± 0.087
20 | CN1CC(=O)NC1=N | 1.03 ± 0.02 | 1.1 ± 0.1
21 | C[C@H]1COc2c(C3(N)CC3)c(F)cc3c(=O)c(C(=O)O)cn1c23 | 1.36 ± 0.11 | 0.00812 ± 0.0004
22 | Cc1cc(C(C)(C)C)c(O)c(C(C)(C)C)c1 | 1.06 ± 0.046 | 0.834 ± 0.12
23 | CN(C)c1ccc(O)c2c1C[C@H]1C[C@H]3[C@H](N(C)C)C(O)=C(C(N)=O)C(=O)[C@@]3(O)C(O)=C1C2=O | 1.01 ± 0.091 | 0.33 ± 0.14
24 | COc1cc(/C=C/C(N)=O)cc(OC)c1OC | 1.04 ± 0.084 | 1.03 ± 0.12

Row | Structure (SMILES) | normalized intracellular growth (time point: T3 (3 h)) | normalized intracellular growth (time point: Tfinal (~6 h))
25 | C[C@H]1[C@H](NC(=O)/C(=N\OC(C)(C)C(=O)O)c2csc(N)n2)C(=O)N1S(=O)(=O)O | 0.992 ± 0.04 | 0.2 ± 0.016
26 | CC(=O)N(c1onc(C)c1C)S(=O)(=O)c1ccc(N)cc1 | 0.951 ± 0.011 | 1.02 ± 0.17
27 | Nc1ccc(S(=O)(=O)O)cc1.Nc1ccc(S(=O)(=O)O)cc1.[Zn] | 1.01 ± 0.047 | 1.15 ± 0.099
28 | CSCC[C@H](NC(=O)[C@H](Cc1c[nH]c2ccccc12)NC(=O)CCNC(=O)OC(C)(C)C)C(=O)N[C@@H](CC(=O)O)C(=O)N[C@@H](Cc1ccccc1)C(N)=O | 1 ± 0.04 | 0.827 ± 0.23
29 | CCN(CC)CCOc1ccc2c(c1)C(=O)c1cc(OCCN(CC)CC)ccc1-2 | 1 ± 0.035 | 1 ± 0.021
30 | CC(=O)Nc1ccc(C(=O)O)cc1 | 1.06 ± 0.055 | 0.967 ± 0.1
31 | CCCCC(CC)COc1ccc(-c2nc(-c3ccc(OC)cc3)nc(-c3ccc(OCC(CC)CCCC)cc3O)n2)c(O)c1 (centres undefined) | 1.02 ± 0.065 | 1.1 ± 0.17
32 | CCN(CC)CCNC(=O)c1ccc(NC(C)=O)cc1 | 1.03 ± 0.065 | 1 ± 0.12
33 | O=C(NCc1ccccc1)OCCO | 1.24 ± 0.071 | 1.33 ± 0.083
34 | CC12CCC(CC1)C(C)(C)O2 | 1.02 ± 0.024 | 0.96 ± 0.18
35 | O=C(OCc1ccccc1)c1ccccc1 | 0.966 ± 0.057 | 0.928 ± 0.069
36 | COc1ccc(CN(CCN(C)C)c2ncccn2)cc1 | 1.1 ± 0.06 | 1.1 ± 0.093
37 | Nc1nccs1 | 1.03 ± 0.072 | 0.911 ± 0.12
38 | CCCCC(CC)COC(=O)CC(C(=O)OCC(CC)CCCC)S(=O)(=O)O (centres undefined) | 0.943 ± 0.069 | 0.958 ± 0.027
39 | CCCCc1nc(Cl)c(CO)n1Cc1ccc(-c2ccccc2-c2nnn[nH]2)cc1 | 0.909 ± 0.056 | 0.215 ± 0.0058
40 | CC(C)(O/N=C(\C(=O)N[C@@H]1C(=O)N2C(C(=O)[O-])=C(C[n+]3ccccc3)CS[C@H]12)c1csc(N)n1)C(=O)O | 0.997 ± 0.078 | 0.806 ± 0.12
41 | CCn1cc(C(=O)O)c(=O)c2cnc(N3CCCC3)nc21 | 0.929 ± 0.0075 | 1.04 ± 0.053
42 | CCCCC(=O)N(Cc1ccc(-c2ccccc2-c2nnn[nH]2)cc1)[C@H](C(=O)O)C(C)C | 0.881 ± 0.033 | 0.239 ± 0.016
43 | O=C(O)CCC(=O)OC[C@@H](NC(=O)C(Cl)Cl)[C@H](O)c1ccc([N+](=O)[O-])cc1 | 0.927 ± 0.048 | 0.178 ± 0.014
44 | O=S(=O)(O)CCCS(=O)(=O)O | 1.01 ± 0.095 | 0.9 ± 0.34
45 | O=C(O)c1cn(C2CC2)c2cc(N3CCNCC3)c(F)cc2c1=O | 1.14 ± 0.019 | 0.0127 ± 0.00088
46 | CCCCC/C=C/CCC(=O)N[C@H]1[C@H](Oc2c3cc4cc2Oc2ccc(cc2Cl)[C@@H](O[C@@H]2O[C@H](CO)[C@@H](O)[C@H](O)[C@H]2NC(C)=O)[C@@H]2NC(=O)[C@H](NC(=O)[C@@H]4NC(=O)[C@H]4NC(=O)C(Cc5ccc(c(Cl)c5)O3)NC(=O)[C@H](N)c3ccc(O)c(c3)Oc3cc(O)cc4c3)c3ccc(O)c(c3)-c3c(OC4O[C@H](CO)[C@@H](O)[C@H](O)[C@@H]4O)cc(O)cc3[C@@H](C(=O)O)NC2=O)O[C@H](CO)[C@@H](O)[C@@H]1O (some centres undefined) [TEICOPLANIN [A(2-1) shown]] | 0.955 ± 0.07 | 1.07 ± 0.065
47 | S=C=Nc1ccc(N=C=S)cc1 | 1.04 ± 0.035 | 1.01 ± 0.11
